The text below walks through data of publication PMC4336329 (PLoS ONE, 2015).

The campaign covered roughly 310,000 compounds. About 14,000 (4.5%) showed an effect of 50% or more. Effects have a minus sign here. The sample as a whole holds a higher share of strong results than the screen did.
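Note: peak tail current of the secondary pulse compared with the same well before compound.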

This assay deals with human ether-à-go-go-related gene (hERG) potassium channel (human, UniProt Q12809). The experiment in a line: primary screen, population patch clamp on CHO cells stably expressing hERG; higher = less effect of the substance.
human ether-à-go-go-related gene (hERG) potassium channel, sequence (Q12809 whole entry, looked up): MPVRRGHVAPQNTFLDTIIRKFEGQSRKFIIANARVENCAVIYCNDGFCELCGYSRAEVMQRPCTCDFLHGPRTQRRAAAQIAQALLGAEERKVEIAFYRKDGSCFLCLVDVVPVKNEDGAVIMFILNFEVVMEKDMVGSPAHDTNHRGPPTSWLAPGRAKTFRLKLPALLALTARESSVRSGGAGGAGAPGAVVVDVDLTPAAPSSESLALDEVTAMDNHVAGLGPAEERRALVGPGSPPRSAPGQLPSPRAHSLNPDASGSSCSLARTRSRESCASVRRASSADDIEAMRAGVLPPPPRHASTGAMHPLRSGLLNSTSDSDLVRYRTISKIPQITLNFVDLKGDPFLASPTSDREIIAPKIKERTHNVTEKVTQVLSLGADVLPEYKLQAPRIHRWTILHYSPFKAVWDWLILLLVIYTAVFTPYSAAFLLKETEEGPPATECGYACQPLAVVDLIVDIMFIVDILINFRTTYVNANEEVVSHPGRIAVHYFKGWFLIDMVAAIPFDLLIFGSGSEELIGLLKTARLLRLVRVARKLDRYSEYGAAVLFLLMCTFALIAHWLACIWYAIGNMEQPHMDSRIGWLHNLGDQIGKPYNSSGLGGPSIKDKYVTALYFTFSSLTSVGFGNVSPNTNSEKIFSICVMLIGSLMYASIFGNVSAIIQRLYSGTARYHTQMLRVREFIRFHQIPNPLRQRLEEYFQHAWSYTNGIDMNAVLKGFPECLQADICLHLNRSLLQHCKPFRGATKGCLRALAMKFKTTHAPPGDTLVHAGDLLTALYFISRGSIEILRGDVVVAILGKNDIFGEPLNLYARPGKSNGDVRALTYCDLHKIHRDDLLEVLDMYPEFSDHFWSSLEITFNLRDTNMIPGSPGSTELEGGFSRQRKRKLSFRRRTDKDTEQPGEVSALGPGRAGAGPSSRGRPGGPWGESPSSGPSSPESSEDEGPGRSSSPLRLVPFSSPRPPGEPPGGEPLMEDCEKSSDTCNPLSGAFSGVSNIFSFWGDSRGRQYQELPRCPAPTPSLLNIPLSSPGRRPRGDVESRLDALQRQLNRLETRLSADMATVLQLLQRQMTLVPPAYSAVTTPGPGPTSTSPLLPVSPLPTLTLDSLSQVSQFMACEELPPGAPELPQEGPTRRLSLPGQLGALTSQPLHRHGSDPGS
`Cc1ccccc1C(=O)NNC(=O)Nc1ccccc1`: the “hERG current change (%, negative = inhibition) at 10uM” value is reported as 11.6%.
The same measure for `CCn1c(Cc2ccccc2)nnc1SCC(=O)OC(C)C`: 0.117%; for `OC(COc1ccc2cc(Br)ccc2c1)CN1CCOCC1` (stereo not drawn): -48.4%; for `O=C(O)CC1SC(=Nc2cccc(C(F)(F)F)c2)NC1=O` (stereo not drawn): 5.13%.
The same measure for `CCc1ccc(C(=O)NNC(=O)c2ccc3c(=O)n4c(nc3c2)CCC4)cc1`: 5.5%; for `COc1cc2cc(CN(CCCN3CCOCC3)Cc3nnnn3Cc3ccccc3)c(=O)[nH]c2cc1OC`: -20.2%.
On to `C=C1c2cc(CC)ccc2NC(=O)N1c1ccc(C)cc1`, for which the “hERG current change (%, negative = inhibition) at 10uM” value is on record as 8.71%.
As for `COc1ccccc1NC(=O)c1nnn(CC(=O)Nc2cc(C)cc(C)c2)c1N`, the “hERG current change (%, negative = inhibition) at 10uM” value was 17%.
The same measure for `COc1ccc(-n2nc(C(=O)NCC(=O)NCCCN3CCCCCC3)c3ccccc3c2=O)cc1Cl`: -56%; for `O=C(c1cc(-c2ccc(Cl)cc2)nc2ccccc12)N1CCC1`: -59.7%; for `CCOC(=O)c1cc2c(=O)n3ccccc3nc2n(C(C)C)c1=NC(=O)c1c(-c2c(F)cccc2Cl)noc1C`: 2.48%.
The same measure for `CN(c1ccccc1)c1ncccn1`: 18%; for `O=C(c1cc(-c2ccc(Cl)c(Cl)c2)on1)N1CCOCC1`: -14.1%.
In the case of `CC(=O)c1ccc(Nc2ncnc3c2oc2ccccc23)cc1` it was 7.05%; in that of `S=C(NCc1ccc(Cl)cc1)NC1CCN(Cc2ccccc2)CC1`, -41.8%.
On to `O=C(CCN1CCOCC1)NCC(=O)Nc1ccc(Br)cc1C(=O)c1ccccc1`, for which the “hERG current change (%, negative = inhibition) at 10uM” value amounted to -49.5%.
With `CCc1nn(CCCC(=O)N2CCC(C)CC2)c(=O)c2cc3occc3n12`, the “hERG current change (%, negative = inhibition) at 10uM” value was -2.71%.
For the molecule `OC1(c2cccc(C(F)(F)F)c2)CCN(Cc2nnnn2Cc2ccccc2)CC1`, the “hERG current change (%, negative = inhibition) at 10uM” value is 10.4%.
The same measure for `O=C(NNC(=O)C1CCN(Cc2ccccc2)CC1)c1cccc(Cl)c1`: -14%; for `CCN1CCN(CC(O)COCc2cc(OC)c(OC)c(OC)c2)CC1.Cl` (stereo not drawn): 22.2%.
In the case of `O=C(COC(=O)CCc1nc2ccccc2c(=O)[nH]1)Nc1ccc(OC(F)(F)F)cc1`, the “hERG current change (%, negative = inhibition) at 10uM” value is recorded as -5.93%.
For `CCOC(=O)c1cc(-c2ccc([N+](=O)[O-])cc2)nc2c1c(=O)[nH]c(=O)n2Cc1ccccc1`, the “hERG current change (%, negative = inhibition) at 10uM” value came to 11.9%.
Consider `COc1ccccc1N1CCN(C(=O)c2cc(C(=O)N3CCN(c4ccccc4OC)CC3)cc([N+](=O)[O-])c2)CC1`, for which the “hERG current change (%, negative = inhibition) at 10uM” value is given as -0.436%.
The same measure for `COCCNC(=O)C1CC2Cn3c(nc4cc(Cl)c(Cl)cc43)C2N1C` (stereo not drawn): -26.5%; for `COc1ccc(N2CCC(CNC(=O)Nc3ccc(C)c(C)c3)C2)cc1` (stereo not drawn): 11.4%; for `Cc1ccc(CCn2c3c(c4ccccc42)CN(C)CC3)cn1`: -3.74%.
The same measure for `O=C1CC(c2ccccc2)CC(O)=C1C=NC1CCCC1` (stereo not drawn): -5.2%.
As to `CSCCC(NC(=O)c1ccc([N+](=O)[O-])cc1Cl)C(=O)OCC(=O)NCCCc1ccccc1` (stereo not drawn), the “hERG current change (%, negative = inhibition) at 10uM” value was -57.8%.
In the case of `Cc1c(CN2CCN(CC(C)C)C(CCO)C2)[nH]c2ccc(Cl)cc12` (stereo not drawn) it was -34.4%.
The same measure for `COc1cc(S(=O)(=O)N2CCCCC2)ccc1NC(=O)c1ccccc1Cl`: -24.6%.
For the molecule `O=C(COc1ccc(Cl)cc1Cl)N1CCN(c2ccccn2)CC1`, the “hERG current change (%, negative = inhibition) at 10uM” value was -33.3%.
In the case of `O=C(N/N=C/c1cc([N+](=O)[O-])c(N2CCOCC2)cc1N1CCOCC1)c1cccnc1` it was -22.4%; in that of `COc1ccc(OCC(=O)NCc2ccc(Cl)cc2)cc1`, 1.55%; in that of `Br.CCCCN1C2=NCCCN2c2ccccc21`, -54.5%.
The same measure for `O=C(NCc1ccc2c(c1)OCO2)C1CC(c2ccc(Cl)c(Cl)c2)=NO1` (stereo not drawn): 15%.
With `COc1ccc(C2NC(=O)Cc3cc(OC)c(OC)cc32)cc1OC` (stereo not drawn), the “hERG current change (%, negative = inhibition) at 10uM” value was 5.46%.
`CCOc1ccc(NC(=O)CSc2nc3ccccc3c(=O)n2CCCC(=O)N2CCCC2)cc1`: the “hERG current change (%, negative = inhibition) at 10uM” value worked out at -23.8%.
In the case of `COc1ccc(CNC(=O)C(C)Sc2nc3ccccc3c(=O)n2CC2CCCO2)cc1` (stereo not drawn) it was -78.7%; in that of `C=C(C)c1cccc(C(C)(C)NC(=O)NCc2ccncc2)c1`, -9.41%.
The same measure for `N#Cc1ccc(NC(=O)CN2CCN(c3ccccn3)CC2)cc1`: -71.9%; for `COc1ccc(CN(CCNC(=O)CCCCC(=O)NCCN(Cc2ccc(OC)cc2)C(C)C)C(C)C)cc1.Cl`: -5.63%.
In the case of `CCOC(=O)C1=C(C)N(c2ccccc2)C(=O)/C1=C\c1cccs1` it was 18.1%.
With `COc1ccc(/C=C(/NC(=O)c2ccc([N+](=O)[O-])cc2)C(=O)NCCCN(C)C)cc1`, the “hERG current change (%, negative = inhibition) at 10uM” value is on record as -93.4%.
The same measure for `O=C(COc1ccc2ccccc2c1)N1CCN(C(=O)c2cccs2)CC1`: -50%.
In the case of `CCc1ccc(CN(C)C(=O)c2cc(S(=O)(=O)N3CCN(CC)CC3)ccc2Cl)cc1` it was -25.3%; in that of `Cc1ccc2c(c1)c1nnc(SCC(=O)Nc3ccc(N(C)C)cc3)nc1n2CC(=O)O`, 6%.
Consider `CCCOC1CCCN(C(=O)c2ccc3oc(C(C)C)nc3c2)C1` (stereo not drawn), for which the “hERG current change (%, negative = inhibition) at 10uM” value is 3.64%.
The same measure for `Cc1ccn(CCC(=O)NC2CC(C)(C)Cc3c2cnn3-c2ccccc2C)n1` (stereo not drawn): -25.6%; for `Cc1ccc(Sc2ncnc3onc(C)c23)cc1`: 4.79%.
On to `Cc1cccc(-n2c(SCC(=O)NCc3ccco3)nnc2-c2ccco2)c1`, for which the “hERG current change (%, negative = inhibition) at 10uM” value is listed as -75.7%.
Regarding `Cc1cccc(C(=O)NCC(=O)OCC(=O)N(C)CC(=O)Nc2ccccc2Cl)c1`, the “hERG current change (%, negative = inhibition) at 10uM” value was determined as -40.5%.
In the case of `Cc1ccc(N2CC(C(=O)OCc3ccccc3)CC2=O)cc1` (stereo not drawn) it was -15.6%.
Consider `O=C(NNc1ncnc2c1cnn2-c1ccc(F)cc1)c1cccs1`, for which the “hERG current change (%, negative = inhibition) at 10uM” value is recorded as 6.55%.
The same measure for `Cc1cccc2cc(CN(CCN3CCOCC3)C(=O)Nc3ccccc3F)c(=O)[nH]c12`: -20.6%.
On to `Cc1sc2ncnc(NCC(O)c3ccc([N+](=O)[O-])cc3)c2c1C` (stereo not drawn), for which the “hERG current change (%, negative = inhibition) at 10uM” value is listed as -71.6%.
With `C=CCn1c(=N)c(C(=O)NCCCOC)cc2c(=O)n3cc(C)ccc3nc21`, the “hERG current change (%, negative = inhibition) at 10uM” value is given as -57.3%.
Regarding `Cc1ccsc1C(=O)C1CCCN(Cc2cccc(OCCO)c2)C1` (stereo not drawn), the “hERG current change (%, negative = inhibition) at 10uM” value is listed as -16.3%.
In the case of `COc1ccccc1CNS(=O)(=O)c1ccc(C)cc1` it was 7.04%.
As to `c1cncc(CNc2ncnc3sccc23)c1`, the “hERG current change (%, negative = inhibition) at 10uM” value was found to be 17.8%.
In the case of `COc1ccc(N2C(=O)CSC2c2ccc([N+](=O)[O-])cc2)cc1` (stereo not drawn), the “hERG current change (%, negative = inhibition) at 10uM” value came out at -37.3%.
